The whole screen tested about 340,000 compounds, of which about 6,200 (1.8%) were called active. Where a call stands in place of a potency, no number is given. Not shown: some 10% with an inconclusive outcome. Calls come from the whole dose curve; as a rule, active = well fitted activation curve with a large enough effect; inconclusive = small, poorly fitted or top-dose-only effect; inactive = no such curve, though single readings can be large or run the other way. The full list was thinned out, with actives kept by preference.
Test: A quantitative high throughput screen for small molecules that induce DNA re-replication in SW480 colon adenocarcinoma cells. Note: nearly all actives have a fitted effect of over 55% in size.
Settings: Hoechst DNA content imaging, 48 h; series mostly up to 46.1 µM
Excerpt: H Molecular Libraries Probe Production Network [MLPCN] NIH Chemical Genomics Center [NCGC] MLPCN Grant: Fast Track K99 CA136555 Assay Provider: Melvin DePamphilis, NICHD, NIH Assay Overview Eukaryotic cells normally restrict genome duplication to once per cell division. When this process is aberrant, DNA re-replication occurs when cells reinitiate DNA replication before the first round of replication is complete. DNA re-replication induces the DNA damage response, arrests cell proliferation, and triggers apoptosis. The cell cycle components cyclin A, Cdt-1, Cdc6 and geminin are critical regulators of this process and their misregulation results in DNA re-replication in normal and cancer cells. To identify compounds that induce re-replication in normal cells, an image-based assay was used to measure DNA content of nuclei, as detected by the fluorescent DNA binding dye, Hoechst. Cell nuclei were imaged by a fluorescence scanning plate imager and compounds that induce DNA re-replication were identified by the increase of nuclei with elevated fluorescence intensity
For screening, 250 cells in 5 uL/well were dispensed into black clear 1536-well plates (Aurora) using a solenoid-based dispenser. Following transfer of 23 nL compound or DMSO vehicle by a pin tool, the plates were incubated 48 hr at 37 C and 5% CO2. After addition of 1 uL/well Hoescht stain, the plates were incubated 40 min at 37 C, 5% CO2 and total intensity of fluorescent objects (nuclei) were enumerated by an Acumen Explorer Ex3 (TTP LabTech) fluorescence scanning plate imager (405 nm excitation, 500-530 nm emission). Keywords: NIH Roadmap, MLPCN, MLI, MLSMR, qHTS, NCGC, DNA replication, cancer
Potency is the fitted concentration of half-maximal effect.

Structure (SMILES) | Potency
C[C@]12CCCCC1=CC(=O)C1C2CC[C@@]2(C)C1C[C@@H](F)[C@@H]2O (stereo not given in full) | inactive
O=C(Cc1ccccc1[N+](=O)[O-])N1CCN(Cc2ccc3c(c2)OCO3)CC1 | 16.4 µM (active)
CC1CC=CCC12C(=O)NC(=S)NC2=O (stereo not given) | inactive
Cc1cc(-c2ccc(N)c(C)c2)ccc1N | inactive
CCOc1ccc(S(=O)(=O)NCc2ccc3c(c2)OCO3)cc1C | inactive
CCOP(=O)(OCC)C(Nc1cccc(C)c1)c1ccc(F)cc1 (stereo not given) | inactive
CCC(C)n1c(O)c(/C=N/Nc2nc3c(c(=O)n(C)c(=O)n3C)n2C)c(=O)[nH]c1=S (stereo not given) | 23.1 µM (active)
Cc1cc(=O)oc2c(C)c(OCC(=O)N3CCN(Cc4ccc5c(c4)OCO5)CC3)ccc12 | inactive
Cc1cc2ccccn2c1C(C[N+](=O)[O-])c1c(F)cccc1Cl (stereo not given) | 7.31 µM (active)
CCOC(=O)CC(SP1(=S)OCC2(CCCCO2)C(C2CCCCO2)O1)C(=O)OCC (stereo not given) | inactive
CC(C)(C)CC(=O)Nc1nnc(SCC(=O)NCc2cccs2)s1 | inactive
CC1=CC(=Cc2sc3ccccc3[n+]2C)C=C(C)O1 | 5.8 µM (active)
CCC1(CC(C)c2ccccc2)C(=O)NC(=O)NC1=O (stereo not given) | inactive
COc1ccc(C2CC(c3cccs3)=NN2c2nc(C)c(C(C)=O)s2)cc1OC (stereo not given) | 14.6 µM (active)
Cc1ncsc1CCCl | inactive
O=C1NC(=O)C(Cc2ccccc2)C(=O)N1 | inactive
CCNC[C@H](O)c1cccc(O)c1 | inactive
CN1CCCC(=C(c2cccs2)c2cccs2)C1 | inactive
COc1ccc2c(c1)NP(=S)(c1ccccc1)N2 (stereo not given) | inactive
CC[N+]1(CCOC(=O)C(O)(c2ccccc2)c2ccccc2)CCCCC1 | inactive
COc1ccc2c3c1O[C@H]1C[C@@H](O)C=C[C@@]31CCN(C)C2 | inactive
O=c1c2ccccc2nc(-c2ccccc2)n1-c1ccccn1 | inactive
O=C1NC(=O)C(CCOc2ccccc2)(CCc2ccccc2)C(=O)N1 | inactive
O=c1c2ccccc2nc(-c2ccco2)n1-c1ccc(Br)cn1 | inactive
CC1CNCCN1c1ccc(Cl)cc1 (stereo not given) | inactive

Structure (SMILES) | Potency
O=C(NCc1cccs1)c1ccc(Br)o1 | inactive
Nc1ccc(Cc2ccc(N)c(Cl)c2)cc1Cl | inactive
CNC(C)[C@@H](O)c1ccccc1 (stereo not given in full) | inactive
O=C(N/N=C/c1ccc([N+](=O)[O-])o1)c1cc([N+](=O)[O-])cc([N+](=O)[O-])c1O | inactive
CC(=O)OC1C2(CC3N4C(=O)C5(CO)SSC4(CC31O)C(=O)N5C)OC(C)C(C)(C)C2=O (stereo not given) | 0.461 µM (active)
CC[C@H]1CN2CCc3cc(OC)c(OC)cc3[C@@H]2C[C@@H]1C[C@H]1NCCc2cc(OC)c(OC)cc21 | 0.291 µM (active)
C[C@]12CCC3C(CC[C@H]4[C@H](O)[C@H](O)CC[C@]34C)C1CCC2=O (stereo not given in full) | inactive
CCC1(c2ccccc2)C(=O)NC(=O)N(C)C1=O (stereo not given) | inactive
Fc1ccc(N2CCN(Cc3ccc4c(c3)OCO4)CC2)cc1 | inactive
CC=C(C)C(=O)OC1CCN2CC=C(COC(=O)C(O)(C(C)OC)C(C)(C)O)C12 (stereo not given) | inactive
Cc1cc(C)c2c(c1)NP(=S)(c1ccccc1)N2 (stereo not given) | inactive
O=C(CSc1ccccc1)Nc1ccc(C(=O)Nc2cccc(O)c2)cc1 | inactive
O=c1c2ccccc2nc(/C=C/c2ccco2)n1-c1ccccc1O | 20.6 µM (active)
CC1([N+](=O)[O-])COP(=O)(Nc2ccc(F)cc2)OC1 (stereo not given) | inactive
CC1CCCN1CCC(C(N)=O)(c1ccccc1)c1ccccc1 (stereo not given) | inactive
c1ccc2sc(SNC3CCCCC3)nc2c1 | inactive
CCN1C(=O)NC(=O)C2(CCCC2)C1=O | inactive
COc1cc(-n2c(=S)[nH]c3ccc(C)cc3c2=O)c(Cl)cc1Cl | 18.4 µM (active)
CC(CC(C#N)(c1ccccc1)c1ccccc1)N1CCCCC1 (stereo not given) | inactive
C=CCN1CCC23c4c5ccc(O)c4O[C@H]2C(=O)CC[C@@]3(O)C1C5 (stereo not given in full) | inactive
CCC(=O)OC(Cc1ccccc1)(c1ccccc1)C(C)CN(C)C (stereo not given) | inactive
CCC1(C)CC(CCNCc2ccc(N(C)C)cc2)(c2ccc(F)cc2)CCO1 (stereo not given) | 18.4 µM (active)
Cc1cccc([C@H](C)c2cnc[nH]2)c1C | inactive
CCOC(=O)C1(c2ccccc2)CCN(CC(O)c2ccc(NC(C)=O)cc2)CC1 (stereo not given) | inactive
C=C(C)C1(CCCC)C(=O)NC(=S)NC1=O | inactive

Reference: PubChem BioAssay AID624297 (National Center for Advancing Translational Sciences (NCATS), 2012)
